Rows were chosen to be rich in hits. Some 10% of all compounds tested hit in one or more screens of this group.
Insulin prom inh – inhibitors of insulin promoter-driven GFP, primary screen, imaging, TRM-6 cells (human fetal islet line), eGFP reporter, cell count; reporter expression induced with tamoxifen; inhibition, % at 2 µM; hit rate 0.9% among 130,000; AID 1273, 2008;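 active means inhibition above the mean plus 3 SD, with well images judged a real hit on visual review, cut at about 60% in these data, passing the limit was not always enough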
bCat KO growth – primary screen for growth suppressors in beta-catenin knockout HCT116 cells (colon tumor, human); HCT116 beta-catenin knockout viability, CellTiter-Glo, 60 h; stronger effect = lower value; viability, % at 10 µM; hit rate 1.5% among 140,000;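 active means viability at or under a set limit, the compound median less 4 SD, cut at about 6% in these data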
L major viab – Leishmania major promastigote growth inhibition, primary screen; hit rate 9% among 200,000; inhibition, % at 10 µM; Leishmania major promastigotes, resazurin fluorescence viability; AID 1063, 2008; in the data active means inhibition above about 50%;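 further: promastigotes grown with compound for 44 hours at 28 °C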
p97 ATPase inh – inhibitors of human p97 ATPase, primary screen, biochemical; Transitional endoplasmic reticulum ATPase (Homo sapiens), P55072; recombinant p97 ATPase, Kinase-Glo ATP luminescence, 3 h; inhibition, % at 8 µM; hit rate 0.42% among 220,000; AID 1481, 2009; in the data active means inhibition above about 15%
Target sequence (P55072 whole entry, looked up): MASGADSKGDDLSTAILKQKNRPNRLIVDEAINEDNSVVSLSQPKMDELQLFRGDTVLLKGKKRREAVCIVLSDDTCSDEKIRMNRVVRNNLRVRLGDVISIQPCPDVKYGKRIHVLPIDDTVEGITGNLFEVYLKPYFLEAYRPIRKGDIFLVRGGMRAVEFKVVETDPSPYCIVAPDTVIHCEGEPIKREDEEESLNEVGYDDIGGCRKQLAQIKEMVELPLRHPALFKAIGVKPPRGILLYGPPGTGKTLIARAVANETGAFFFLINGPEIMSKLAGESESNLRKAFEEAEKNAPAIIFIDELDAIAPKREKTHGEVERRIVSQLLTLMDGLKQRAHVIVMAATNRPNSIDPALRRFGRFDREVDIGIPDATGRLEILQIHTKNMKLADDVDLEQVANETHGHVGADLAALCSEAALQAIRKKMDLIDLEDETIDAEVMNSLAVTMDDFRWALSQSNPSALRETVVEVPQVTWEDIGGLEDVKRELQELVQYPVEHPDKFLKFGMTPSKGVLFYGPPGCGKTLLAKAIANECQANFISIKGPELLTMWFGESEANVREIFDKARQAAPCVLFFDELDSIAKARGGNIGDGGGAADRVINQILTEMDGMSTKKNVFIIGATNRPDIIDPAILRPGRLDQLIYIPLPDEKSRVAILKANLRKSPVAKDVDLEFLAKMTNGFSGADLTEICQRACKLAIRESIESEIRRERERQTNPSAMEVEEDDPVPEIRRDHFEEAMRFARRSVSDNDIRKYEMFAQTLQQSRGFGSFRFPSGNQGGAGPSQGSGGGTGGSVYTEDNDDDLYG
ROMK mod – ROMK potassium channel modulators, primary screen, cell-based, thallium flux, MLSMR library; ATP-sensitive inward rectifier potassium channel 1 (Homo sapiens), P48048; Tet-inducible ROMK, thallium flux fluorescence; actives lie on both sides; B-score at 10 µM; hit rate 2% among 130,000; AID 1918, 2009;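 active means signal ratio slope over the read window, or its plate-corrected B-score, at least 3 SD from the plate mean, either direction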;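 further: B-score of the F/F0 ratio slope over 7 to 12 s after thallium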
HCT116 PTEN-null – growth suppression of PTEN-null HCT116, primary screen, cell-based, CellTiter-Glo; HCT116 PTEN-null viability, 60 h; stronger effect = lower value; viability, % at 10 µM; hit rate 1.2% among 140,000;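 active means viability at or below a set limit, 4 SD under the median of all tested compounds, cut at about 3.7% in these data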;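 further: PTEN knockout HCT116 line with beta catenin targeted HCT116 as companion control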
Hits are given with their value; i = inactive; ? = inconclusive; nt = not tested or not shown.

SMILES | Insulin prom inh | bCat KO growth | L major viab | p97 ATPase inh | ROMK mod | HCT116 PTEN-null
COc1ccc(C2CC(c3ccc4ccccc4c3)=NN2C(=O)CN2C(=O)CCC2=O)cc1 (centres undefined) | nt | nt | i | i | i | nt
CCCCC(c1nnnn1Cc1ccco1)N1CCN(c2nc3ccccc3s2)CC1 (centres undefined) | nt | i | 97 | i | i | i
Cc1ccc2cc(CN(CCN(C)C)C(=S)Nc3ccccc3)c(=O)[nH]c2c1C | nt | nt | i | i | i | nt
CN(Cc1ccccc1)S(=O)(=O)c1ccc(C(=O)Nc2nnc(C3CC3)o2)cc1 | i | i | 99 | i | nt | i
COc1ccc(N(C)S(=O)(=O)c2cccc(C(=O)N(C)Cc3ccc(C)o3)c2)cc1 | nt | nt | i | i | i | nt
COC(=O)c1ccccc1NC(=O)CN1CCC(n2nnc3cc(C(F)(F)F)ccc32)CC1 | i | i | i | i | i | i
CN(C)c1ccc(N=Nc2ccccc2C(=O)OCC(=O)NC2CCCC2)cc1 | nt | i | i | i | nt | i
CCOC(=O)c1c(-c2ccc(F)cc2)csc1NC(=O)CCN1C(=O)c2ccccc2C1=O | nt | i | i | i | nt | i
CC(NC(=S)NCCCN1CCOCC1)C12CC3CC(CC(C3)C1)C2 (centres undefined) | i | nt | 86 | i | i | nt
Cc1ccc(S(=O)(=O)N/N=C\c2ccc([N+](=O)[O-])o2)cc1 | i | i | 87.2 | i | nt | i
O=C(O)[C@H]1CCCC[C@H]1C(=O)NCCNC(=O)[C@@H]1CCCC[C@@H]1C(=O)O | 100.0 | i | i | i | i | i
COc1ccc(Nc2nc(NC(C)(C)C)nc(N3CCCC3)n2)c(OC)c1 | i | i | 96 | i | nt | i
COc1cc(OC)cc(C(=O)OCc2cc3ccccc3[nH]c2=O)c1 | 71 | i | i | i | i | i
CCN(CC)c1ncnc2c1[nH]c1ccccc12 | i | i | 60.1 | i | nt | i
CC1Nc2ccccc2C(=O)N1NC(=O)c1ccc(Br)cc1 (centres undefined) | i | nt | i | i | i | nt
Cc1sc2nc(SCC(=O)NCc3ccco3)[nH]c(=O)c2c1C | i | i | i | i | nt | i
C=CCn1c(NC(C)c2cc(Cl)ccc2O)nc2ccccc21 (centres undefined) | nt | i | 96 | i | nt | i
COc1cccc(C(=O)N2CCC(N3CC(C)OC(C)C3)CC2)c1 (centres undefined) | i | i | 73 | i | i | i
CCOc1ccc2nc(C)cc(Nc3cccc([N+](=O)[O-])c3)c2c1 | i | 1.5 | 100.4 | i | i | 1.5
COc1ccc(COCC(O)CN2CCC(CN3C(=O)c4cccc5cccc(c45)C3=O)CC2)cc1OC (centres undefined) | i | i | i | i | i | i
Cc1[nH]c2ccccc2c1C(=O)/C=C\c1ccccc1Cl | nt | i | i | i | nt | i
COc1ccc(N(C(=O)/C=C/c2ccccc2)C2=CC3CCC(C2)N3C)cc1 (centres undefined) | nt | nt | nt | i | i | nt
COC(=O)[C@@]1(Cc2ccc(F)cc2)[C@H]2c3cc(C(=O)N4CCCC4)n(CCO)c3C[C@H]2CN1C(=O)c1ccccc1 | i | i | i | i | i | i
Cc1ccc(S(=O)(=O)N(CC(=O)Nc2cccc(N(C)S(C)(=O)=O)c2)c2ccc(Cl)c(Cl)c2)cc1 | i | i | 67 | i | nt | i
Cn1c(=O)c(=O)n(C)c2cc([N+](=O)[O-])c([N+](=O)[O-])cc21 | nt | nt | 80 | i | i | nt
SMILES | Insulin prom inh | bCat KO growth | L major viab | p97 ATPase inh | ROMK mod | HCT116 PTEN-null
Cn1c(SCC(=O)NC(c2ccccc2)c2ccccc2)nnc1-c1cccs1 | i | i | i | i | i | i
CCNC(=S)Nc1ccc(Cl)c(C(F)(F)F)c1 | i | i | 76 | i | i | i
Cc1cc(C)cc(NC(=O)C2CCCN2/C=C/C(=O)C(F)(F)F)c1 (centres undefined) | nt | i | i | i | nt | i
CC(Oc1ccc(Cl)cc1Cl)c1ccn[nH]1 (centres undefined) | i | nt | i | i | i | nt
CC1=C(C(=O)Nc2ccccc2C)C(c2ccc(C)o2)n2c(s/c(=C/c3ccccc3)c2=O)=N1 (centres undefined) | 77.4 | 1.1 | 75.2 | i | i | i
NC(N)=NS(=O)(=O)c1ccc(N/C=C\C(=O)c2ccncc2)cc1 | nt | nt | i | i | nt | nt
Cc1nnn(C23CC4CC(CC(CC(=O)Nc5cccc(F)c5)(C4)C2)C3)n1 | i | nt | i | i | i | nt
COc1ccccc1-c1cc(C(F)(F)F)nc(S(=O)(=O)CCCC(=O)Nc2cc(C)on2)n1 | i | 4.0 | i | i | i | 2.0
Cc1cc(C(F)(F)F)n(-c2ccc(N)cc2)n1 | i | nt | i | i | i | nt
COC(=O)/C=C/c1ccc(OC(=O)OC)c(OC(=O)OC)c1 | nt | i | i | i | nt | i
Cc1cc(C)c2c(=O)n(CC(=O)NC3CCCC3)sc2n1 | nt | nt | nt | i | nt | nt
CCC(=O)Nc1cccc2cccnc12 | nt | nt | i | i | i | nt
COc1ccc(C2(O)CC3CCC(C2)N3c2cc(C)nc(-c3ccccc3)n2)cc1 (centres undefined) | nt | i | 63 | i | i | i
COc1ccc(C(=O)C[n+]2ccc3c(c2)nnn3-c2ccccc2)cc1 | i | nt | i | i | i | nt
O=C(O)/C=C/c1ccc(-n2ccnc2)cc1 | nt | nt | nt | i | nt | nt
OC1CCN(C(=S)NCCc2ccccc2)CC1 | i | i | i | i | i | i
Clc1ccc2c(N/N=C/c3ccccc3Br)ccnc2c1 | ? | i | 99 | i | i | i
Cc1cc2ccccc2n2c(SCC(=O)Nc3ccc(S(=O)(=O)N4CCCCC4)cc3)nnc12 | i | i | i | i | i | i
COc1ccccc1C(=O)NC1CCCCCCC1 | i | i | i | i | i | i
CC1(C)Cc2ccccc2C(/C(=N\Nc2cccc(Cl)c2)C(N)=O)=N1 | i | i | 98 | i | i | i
CNC(=S)NCc1ccc2[nH]c(C)cc2c1 | i | nt | i | i | i | nt
Cc1cc(Nc2ccccc2)c2c([N+](=O)[O-])ccc(C)c2n1 | i | i | i | i | i | i
CCCc1nnc(SCc2ccc(OC)cc2)n1N | i | i | i | i | i | i
Cc1ccc(S(=O)(=O)NCCSc2nnnn2-c2ccccc2)cc1 | i | i | i | i | nt | i
CC1CCN(S(=O)(=O)c2ccc(NC(=O)CN3CCCC(C)C3)cc2)CC1 (centres undefined) | nt | i | 88.6 | i | i | i
SMILES | Insulin prom inh | bCat KO growth | L major viab | p97 ATPase inh | ROMK mod | HCT116 PTEN-null
Cc1ccc(NC(=S)NCCCN2CCOCC2)cc1 | i | i | 78 | i | i | i
CC(C)CC(NS(=O)(=O)c1ccc2c(c1)oc(=O)n2C)C(=O)N1CC=C(c2ccccc2)CC1 (centres undefined) | nt | i | 86 | i | nt | i
CCOc1ncccc1C(=O)NCc1ccc(OC)cc1 | nt | i | i | i | nt | i
CC(C)(C)NC(=O)C(c1ccc(F)cc1)N(Cc1ccco1)C(=O)c1csnn1 (centres undefined) | nt | i | i | i | nt | i
c1ccn2cc(-c3ccc4c(c3)OCCO4)nc2c1 | 71.4 | nt | i | i | nt | nt
OC(COc1c(Br)cc(Br)cc1Br)CN1CCOCC1 (centres undefined) | nt | i | 79 | i | i | i
CN1CCN(CC(=O)Nc2ccc(OCc3ccccc3)cc2)CC1 | i | i | i | i | i | i
Cc1ccc(Nc2nc(N)nc(CN3CCN(Cc4ccc5c(c4)OCO5)CC3)n2)cc1Cl | nt | 0.9 | 70 | i | nt | 1.5
CCCCn1c(=O)[nH]c(=O)c2c1nc(-c1ccccc1F)n2Cc1ccccc1OC | i | nt | i | i | nt | nt
O=C(NNC(=O)C1CCCN(S(=O)(=O)c2cccc(F)c2)C1)C1CC1 (centres undefined) | i | nt | i | i | i | nt
O=C(NCc1ccccn1)[C@H]1C[C@@H]1[C@H](NP(=O)(c1ccccc1)c1ccccc1)c1ccccc1 | i | 0.8 | i | i | i | 0.6

Source: PubChem BioAssay (several laboratories)
